This passage reports growth results from PubChem BioAssay (NCI).

Each structure is given as a SMILES string. About 83,000 compounds went through this panel and 20% of them were active in at least one assay; those are over-represented in the sample as a whole.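 Single-concentration screen, 48 h exposure, 96-well plates. Endpoint: percent growth. Below 10 = active.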 Calls of active or inactive are those of the source.

This test has as its system CAKI-1 renal. Put plainly: NCI-60 one-dose screen, 48 h (100 = growth as untreated, 0 = no growth, -100 = all killed). To be noted: 10 µM unless noted. On the procedure: Growth inhibition of the CAKI-1 human tumor cell line is measured as a screen for anti-cancer activity. Cells are grown in 96 well plates and exposed to the test compound for 48 hours. Compounds are tested at a single concentration, which is 10^-5 M for most compounds. The reported endpoint is percent growth (GI% or GIPRCNT), where numbers from 0 - 100% represent growth inhibition, and numbers from -100% - 0 represent cell death. For example, a value of 40 represents 60% growth inhibition. A value of 0 means no net growth occurred over the course of the experiment. A value of -40 indicates 40% of cells at the beginning of the experiment died by the end of the experiment. A value of -100 means all cells are dead at the end of the experiment.
NCI-60 Human Tumor Cell Lines Screen was performed using the standard one-dose NCI protocol, which is described in more detail at https://dtp.cancer.gov/discovery_development/nci-60/default.htm.
Compounds with GIPRCNT values below 10 were considered active. Activity score was based on GIPRCNT using the following formula: […]
Score is 0 for GIPRCNT values of 100 or above, 50 for GIPRCNT values of 0, and 100 for GIPRCNT values of -100.
In the case of `C/C=C(/C)C(=O)OC1C=C(CO)C(=O)C(OC(=O)/C(C)=C\C)C1C(C)C` (stereo not given), the growth is -98.7% (active).
Take `CC(=O)OC1/C=C\CC/C=C\C1` (stereo not given): the growth was 99.2% (inactive).
In the case of `COc1ccc(C2C3(C#N)C(N)=NC(=C(C#N)C#N)C23C#N)cc1OC` (stereo not given), the growth is 86.9% (inactive).
`N=C(N)c1ccc(-c2ccc(-c3ccc(F)cc3)s2)cc1`: the growth is -95.1% (active).
Regarding `CCCCN(CCCC)c1ccc(C(=O)O)cc1`, the growth was 103% (inactive).
As for `OCCN1CCN(CC/C=C2/c3ccccc3Sc3ccc(C(F)(F)F)cc32)CC1`, the figure is 74.9% (inactive).
Take `CCCCCN1CCN(C(CC(=O)c2ccccc2)C(=O)c2ccccc2)CC1` (stereo not given): the growth was 81.6% (inactive).
Take `CC(=O)N1CCN(CCNC(=O)n2cc(-c3ccncc3)c(-c3cc(O)cc(Cl)c3)n2)CC1`: the growth was 99% (inactive).
With `CC([C@H]1CC=C2C3CCC4=C[C@@H](N(C)C)CC[C@]4(C)C3CC[C@@]21C)N(C)C` (stereo not given in full), the growth was -48.8% (active).
On to `Cc1ccc(S(=O)(=O)N/N=C2\CC3CCC2C3)cc1` (stereo not given), for which the growth is 101% (inactive).
On to `CC[C@@H](C)/C=C(C)/C=C/C(=O)c1c(O)c(-c2ccc(OC(=O)[C@@]34CC[C@@](C)(C(=O)O3)C4(C)C)cc2)cn(O)c1=O`, for which the growth was -27% (active).
In the case of `[N-]=[N+]=Nc1ncc(-c2ccc(C(F)(F)F)cc2)c(NC2CCCCCC2)n1`, the growth was -14.6% [100 µM] (active).
With `CC(=O)OCC1O[C@@H](OC(C)=O)[C@@H](NC(=O)NS(=O)(=O)c2ccccc2)C(OC(C)=O)[C@@H]1OC(C)=O` (stereo not given in full), the growth is 94.9% (inactive).
For `NNC(=O)CNc1ccc2ccccc2c1`, the growth is 106% (inactive).
Consider `CCOC(=O)CNS(=O)(=O)CC(=O)c1ccccc1`, for which the growth was 93% (inactive).
With `Nc1nc2c(c3cnccc13)C(c1cccc(Cl)c1)Cc1cnccc1-2` (stereo not given), the growth was 25.2% (inactive).
For `COc1cc2cn3c4ccc(O)cc4[nH]c(=O)c3c2cc1OC`, the growth is -51.7% (active).
As for `C/C=C(/C)C(=O)OC1C=C(CO)C(=O)C(OC(=O)C2(C)OC2C)C1C(C)C` (stereo not given), the growth is -23.6% (active).
As for `COC1NC(Cl)=C(C#N)C(C#N)(C#N)C1(C)C` (stereo not given), the figure is 104% (inactive).
Take `CC(C)(C)c1cc(C[P+](c2ccc(Cl)cc2)(c2ccc(Cl)cc2)c2ccc(Cl)cc2)cc(C(C)(C)C)c1O`: the growth was 84.2% (inactive).
For `CCCCCCC(C(=O)OCC)(C(=O)OCC)C1CCCCCC1` the value was 89.9% (inactive).
As to `CC(O)C(N)=O` (stereo not given), the growth is 95.6% (inactive).
As for `CC1Cc2cc(F)ccc2-n2cccc21` (stereo not given), the growth is 101% (inactive).
Take `C/C(=N\Nc1cccc(Cl)n1)c1ccccn1`: the growth was 12.7% (inactive).
Take `OCCN1CCCN(CCCN2c3ccccc3Sc3ccc(C(F)(F)F)cc32)CC1`: the growth was 85.7% (inactive).
As to `S=C(N/N=C/c1cc(Cl)cc(Cl)c1)NC12CC3CC(CC(C3)C1)C2`, the growth is -1.81% (active).
As for `O=C(N/N=C/c1ccccc1Cl)c1cccc2ccccc12`, the growth was 96.8% (inactive).
Turning to `COc1cc(-c2cc3cnccc3c3nc(N)c4ccncc4c23)cc(OC)c1OC`, the growth is 43.6% (inactive).
As for `CCCCN(CCCC)CC(O)CN(CC)CC` (stereo not given), the figure is 93.8% (inactive).
On to `O=C(O)c1occ(Cl)c1Cl`, for which the growth was 104% (inactive).
As for `Br/C(=N\Nc1nn[nH]n1)c1ccccc1`, the figure is 92.5% (inactive); as for `CCCCCCCCCC(C)NC(=O)CCl` (stereo not given), 93.4% (inactive).
In the case of `O=C(Nc1ccc(-n2cc(-c3ccncc3)c(-c3ccc(Cl)c(O)c3)n2)cc1)Nc1ccc(Cl)c(C(F)(F)F)c1`, the growth is -32.5% (active).
For the compound `CC(C)(C)c1ccc([I+]c2ccc(C(C)(C)C)cc2)cc1`, the growth was 87.6% (inactive).
Take `Cc1ccc(S(=O)(=O)Nc2cccc(Cn3c(=O)[nH]c4ccc(Oc5ncccn5)cc4c3=O)c2)cc1`: the growth is 92.9% (inactive).
With `O=C(NC(=S)NNC(=S)NNc1ccccc1)c1ccccc1`, the growth is 55.9% (inactive).
As for `O=C(CBr)OCc1ccc([N+](=O)[O-])o1`, the growth is 53.8% (inactive).
Consider `CC(=O)Nc1nc(C)c(C(=O)N/N=C/N2CCOCC2)s1`, for which the growth was 140% (inactive).
As to `CCN(CC)CCOC(=O)c1cccnc1`, the growth was 99.6% (inactive).
Turning to `Oc1ccccc1\C=N/N=C/C=C/c1ccccc1`, the growth was 96.7% (inactive).
